Source: PubChem (National Center for Advancing Translational Sciences (NCATS))
This is a sample that favours compounds with a hit; in the whole collection about 21% have one here.
Shiga toxin inh = blocks Shiga toxin action in Vero cells. Vero cells, Shiga toxin protein synthesis inhibition reporter. inhibition, % at 38.7 µM. 9.2% of 290,000 active. AID 2315; in the data active = inhibition mostly above about 28%, no sharp cut-off; inactive = mostly below about 43%; note: 0% is about no effect
HCV inhibitor = HCV inhibition; 3.4% of 340,000 active; Huh7.5.1 HCVcc-Cre infection, luciferase reporter, 44 h; Potency, µM (titrated, usually from 41.8 µM), for inactives: at the highest dose activity change, negative = inhibition, usual class: inhibitors; AID 651820; note: potency is the fitted concentration of half-maximal effect; % is set by controls: 0 for no effect and ±100 for the full control effect
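Infectious HCV cell culture screen: compound-treated cells (1,000/well, pre-plated 4 h) are infected with HCVcc-Cre at roughly 0.5 moi and grown 44 h. Infection is quantified by luciferase signal after 15 min substrate incubation at room temperature.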
Cycloheximide cs = affects cycloheximide protein synthesis inhibition readout, counter-screen; cell reporter, cycloheximide protein synthesis inhibition counterscreen; max response, %; 12% of 300,000 active; AID 2314; in the data active = max response mostly above about 13%, no sharp cut-off; inactive = mostly below about 14%; note: read at 38.3 µM for the half of the compounds with a filed dose; 0% is about no effect
HCMV inh = inhibitors of human cytomegalovirus; HFF cells, HCMV-luciferase reporter, 72 h; hits give low values; activity change, negative = inhibition, % at 57.5 µM; 4.5% of 410,000 active; AID 1259415; in the data active = activity change below about -60%; inconclusive = no clear call, values can overlap the other calls; inactive = above about -39%; note: % is set by controls: 0 for no effect and ±100 for the full control effect
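Cell-based, HFFs, 1000 cells/well, 16 h 37C; cpds in DMSO + HCMV-luc, MOI 1 PFU/cell; 72 h 37C; OneGlo luminescence after 5 min RT; norm. to buffer vs Salinomycin 10uM.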
Pf growth 48h = P. falciparum growth inhibition at 48 hours (one generation); 5.9% of 310,000 active; P. falciparum luciferase growth in erythrocytes, 48 h; Potency, µM (titrated, usually from 28.7 µM), inactives show top-dose activity change, negative = inhibition, usual class: inhibitors; note: potency is the fitted concentration of half-maximal effect; % is set by controls: 0 for no effect and ±100 for the full control effect
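Growth was read as firefly luciferase luminescence after a 48 h, 37 C, 5% CO2 exposure of compounds to reporter-bearing P. falciparum cultures (0.1% parasitemia, 2% hematocrit final) in Albumax-supplemented RPMI 1640.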
Pf growth 96h = inhibits malaria parasite growth, 96 h; 6.9% of 320,000 active; P. falciparum luciferase reporter growth, 96 h; Potency, µM (top dose mostly 28.7 µM), for the others: at the top dose activity change, negative = inhibition, most hits filed as inhibitors; note: potency is the fitted concentration of half-maximal effect; % is set by controls: 0 for no effect and ±100 for the full control effect
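Infected RBCs, 2% Hct / 0.05% parasitemia final; luciferase-reporter P. falciparum; cpd 96 h, 37 C, 5% CO2; luciferase detection reagent; luminescence.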
An asterisk follows results filed as active; ? = inconclusive; . = no result given; [ ] = remark or other dose. Unless noted, calls come from the whole dose curve; as a rule, active = well fitted inhibition curve with a large enough effect; inconclusive = small, poorly fitted or top-dose-only effect, or another doubt; inactive = no such curve, though single readings can be large or run the other way.

SMILES | Shiga toxin inh | HCV inhibitor | Cycloheximide cs | HCMV inh | Pf growth 48h | Pf growth 96h
Cc1ccc(-c2c[n+](CC(=O)c3ccc(Br)cc3)c3n2CCCCC3)cc1 | 27.7 | -8.4% | 10.5 | -88.2* | 5.22µM* | -18.0%
COc1ccccc1CN(C)CC(=O)Nc1cccc(S(=O)(=O)N2CCCC2)c1 | . | ? | . | -23.1 | . | .
CCC(Sc1nc2c(sc3ccccc32)c(=O)n1CCc1ccc(OC)c(OC)c1)C(=O)N(CC)CC (stereo not drawn) | . | . | . | -5.5 | . | .
CN1CCN(c2nc3c(c(=O)n(C)c(=O)n3C)n2Cc2cccc3ccccc23)CC1 | -14.6 | 4.6% | 4.0 | -27.7 | 10.4µM* | .
CCc1ccccc1N(CC)C(=O)C(=O)Nc1ccc2nc3n(c(=O)c2c1)CCCCC3 | . | . | . | -27.3 | . | .
CCc1ccc(NCc2nc(-c3ccccc3)no2)cc1 | 47.3* | 0.5% | 30.7* | 129.9 | 40.5% | 15.5%
O=c1c2cccnc2n(Cc2cccc(F)c2)c(=O)n1Cc1ccc(F)cc1 | . | . | . | 1.0 | . | .
O=C(c1ccccc1[N+](=O)[O-])N1CC2C3C=CC(C3)C2C1 (stereo not drawn) | -3.1 | 6.9% | -3.4 | ? | -11.4% | ?
COc1ccc(C2c3c(ncn(CCCO)c3=N)Oc3ccc4ccccc4c32)cc1OC (stereo not drawn) | -8.5 | ? | 1.0 | 16.2 | 13.1µM* | 1.65µM*
CN1CCN(c2sc(S(C)(=O)=O)nc2S(=O)(=O)c2ccc(Cl)cc2)CC1 | 20.9 | 5.6% | 0.4 | -80.0* | ? | 11.7µM*
CCCC(=O)NC(C)c1nc(-c2ccc(C)cc2)no1 (stereo not drawn) | . | -20.6% | . | 23.9 | . | .
COc1ccc(/C=N/Nc2ncccc2[N+](=O)[O-])c(OC)c1 | 50.9* | -9.8% | 11.7 | -31.5 | 348.7% | -10.6%
O=C(NCc1cc(C(F)(F)F)ccc1Cl)c1cccc2c1C(=O)c1ccc(Cl)cc1S2(=O)=O | . | 11.8% | . | -8.6 | . | .
COc1ccc(NS(=O)(=O)c2cc(NC(=O)c3cnc(C)cn3)ccc2N2CCCCC2)cc1 | -9.3 | ? | -2.9 | -73.8* | 11.7µM* | ?
COc1cccc(CNC(=O)CCCn2ccc3cc(S(=O)(=O)N4CCCC4)ccc32)c1 | -3.4 | ? | -1.3 | -25.8 | ? | -21.3%
O=C(O)C1CC=CCC1C(=O)Nc1ccc(Oc2ccc(Cl)cc2)cc1 (stereo not drawn) | 11.6 | 6.0% | 0.6 | -35.5 | 20.3% | 2.6%
COc1ccc(OC)c(NC(=O)c2cc3n(n2)C(C(F)(F)F)CC(c2ccc4c(c2)OCO4)N3)c1 (stereo not drawn) | 19.2 | 31.6µM* | 8.3 | -29.5 | 3.9% | .
CC(C)CCSc1nnc2n(-c3ccccc3)c(=O)c3c4c(sc3n12)CC(C)CC4 (stereo not drawn) | . | . | . | -14.9 | . | .
COc1ccccc1CNC(=O)C1CCN(S(=O)(=O)c2cccc([N+](=O)[O-])c2)CC1 | -4.9 | ? | -2.1 | 16.5 | -3.7% | 9.2%
NC(=O)C1CCN(S(=O)(=O)c2ccc(N3CCCCS3(=O)=O)cc2)CC1 | . | . | . | 57.2 | . | .
Clc1cccc(Cl)c1CON/C=N/c1ncnc2sccc12 | 31.6 | 11.2µM* | 8.4 | ? | ? | ?
Cc1ccc(/C=C2/SC(=O)N(CC(=O)N3CCOCC3)C2=O)s1 | 27.3 | 31.8% | -4.9 | 6.1 | 0.0% | 0.0%
S=c1[nH]cnc2sc(-c3ccccc3)cc12 | 76.6* | 1.7% | 31.0* | 9.7 | 28.0% | 22.4%
CC(O)CNc1nc2c(c(=O)n(Cc3ccccc3)c(=O)n2C)n1C (stereo not drawn) | -0.3 | 13.6% | -2.3 | -9.3 | . | -20.5%
NC(=S)N/N=C/c1ccc2ccccc2c1 | -7.5 | -16.0% | 27.1* | -24.9 | -15.1% | ?
SMILES | Shiga toxin inh | HCV inhibitor | Cycloheximide cs | HCMV inh | Pf growth 48h | Pf growth 96h
O=C(Nc1ccccc1NC(=O)c1ccco1)c1ccccc1 | -6.9 | 6.5% | -13.4 | 22.1 | 5.6% | 38.4%
CCOc1ccc2nc(SCC(=O)c3ccc(Cl)s3)sc2c1 | -2.0 | ? | -0.5 | 67.2 | . | -11.8%
C=CCNC(=O)/C=C/c1cccs1 | 10.9 | 5.6% | 5.3 | -31.9 | 27.2% | 45.3%
Cc1cccc2c1-c1sc(C(=O)N3CCN(c4ccccc4)CC3)cc1CO2 | . | . | . | 8.2 | . | .
OC(c1cccc(CN2CCCCC2)c1)c1ncc(-c2cccc(C(F)(F)F)c2)[nH]1 (stereo not drawn) | . | . | . | 35.7 | . | .
COc1ccc(Cn2c(-c3ccc(C)cc3)c[n+]3ccccc23)cc1 | 21.1 | ? | 10.1 | -96.9* | 0.37µM* | 0.104µM*
O=C(Nc1ccc2c(c1)ncn2C1CCCCC1)c1ccco1 | 90.6* | -2.3% | 37.4* | -8.0 | -18.3% | -8.1%[5.75 µM]
CC(C)(C)OC(=O)C[C@H]1C/C=C\C[C@@H](CC(=O)NCCO)C(=O)NCCOC1=O | . | 25.6% | . | -5.0 | . | .
COc1ccc(-c2cc(C(=O)Nc3c(C)nn(Cc4ccccc4)c3C)no2)cc1 | -16.1 | ? | -1.3 | -21.0 | . | 4.65µM*
Nc1nonc1C(=O)N/N=C/c1ccc(-c2cccc(C(=O)O)c2)o1 | 50.8* | . | 29.3* | . | 24.8% | ?
COc1ccc(C2c3ccc4ccccc4c3Oc3ncn4nc(Cc5ccccc5)nc4c32)cc1OC (stereo not drawn) | -8.0 | 20.4% | 3.0 | -6.8 | ? | 11.7%
COc1ccc(/C=C2/N=C(SC)NC2=O)cc1OC | 13.0 | -12.7% | 15.7* | 24.0 | 3.2% | 12.1%
CC(C)NC(=O)N(C)C[C@H]1OCc2cnnn2CCCC(=O)N([C@H](C)CO)C[C@H]1C | . | . | . | 21.2 | . | .
COC(=O)N(C)C[C@@H]1OCc2cnnn2CCCC(=O)N([C@H](C)CO)C[C@@H]1C | . | . | . | -5.5 | . | .
Cc1ccc(CNc2oc(-c3ccc(COc4ccc(C)cc4)o3)nc2C#N)cc1 | . | . | . | -6.5 | . | .
Nc1c(-c2ccccc2)n[nH]c1-c1ccccc1 | 78.3* | -10.7% | 31.2* | 72.4 | 102.4% | 8.1%
CCOC(=O)c1c(-c2ccco2)csc1NC(=O)COC(=O)c1cnccn1 | . | ? | . | -33.6 | 23.6% | ?
O=C(O)CC(CC(=O)N1CCN(C(=O)c2ccco2)CC1)c1ccccc1 (stereo not drawn) | 2.8 | 10.2% | 10.5 | 8.4 | 124.3% | 22.7%
CC1CCN(Cc2c(O)ccc3c2O/C(=C\c2ccco2)C3=O)CC1 | -9.7 | 7.5% | -1.2 | . | 14.7µM* | 10.4µM*
COc1ccc(CNC(=O)COC(=O)c2ccc(C)c(S(=O)(=O)N3CCOCC3)c2)cc1 | . | 2.5% | . | -36.7 | . | .
CCc1cc2c(COC(=O)c3cc(S(=O)(=O)N4CCOCC4)ccc3F)cc(=O)oc2cc1O | . | ? | . | -38.7 | ? | 14.7µM*
CC(C)OC(=O)N(C)c1ccc(C(O)(C(F)(F)F)C(F)(F)F)cc1 | 36.9 | -1.6% | 20.0* | 54.4 | . | 40.0%
O=C(CNC1CCCCC1)Nc1ccc([N+](=O)[O-])cc1C(=O)Nc1ccccc1F | -2.6 | ? | -0.2 | -34.8 | ? | ?
